# Laboratory results as given in the supplement of paper PMC6522484.
# “And” between values parts separate entries of the source, which are not always exact repeats. Equal entries are not always repeated. ± gives the standard deviation of the averaged measurements.
# How the values were obtained:
# DLD1 [1] = experiment: cell viability (CellTiter-Glo) relative to plate median (fraction of plate median); higher = more viable cells; details: 5 µM; treatment time 24 h; reporter: 7TFP
# Outline: (§1)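 Colorectal cancer lines with stably integrated lentiviral TCF/Wnt firefly luciferase reporters received library compounds at a final 5 µM, 24 h after seeding into 384-well plates, for a 24 h exposure. Reported figures are plate-median-normalised firefly luciferase or CellTiterGlo luminescence per well. They average two independent replicates.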
# HCT116 [2] = experiment: as above; details: 5 µM; treatment time 24 h; reporter: TCF4/Wnt
# Outline: as §1
# SW480 [3] = experiment: as above; details: 5 µM; treatment time 24 h; reporter: 7TFP
# Outline: as §1
# DLD1 [4] = experiment: TCF/Wnt firefly luciferase reporter signal relative to plate median (fraction of plate median); higher = higher Wnt reporter signal; details: 5 µM; treatment time 24 h; reporter: 7TFP
# Outline: as §1
# SW480 [5] = experiment: as above; details: 5 µM; treatment time 24 h; reporter: 7TFP
# Outline: as §1
# DLD1 [6] = experiment: TCF/Wnt firefly luciferase reporter signal relative to plate median (fraction of plate median); higher = higher Wnt reporter signal; details: 10 µM, treatment time 24 h
# Outline: (§2)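 Values are the mean of two independent replicates of luminescence normalised to the plate median with webcellHTS2, using the additive method without log transformation. They come from colorectal cancer cell lines stably transduced with lentiviral TCF/Wnt firefly luciferase reporters (7TFP or TCF4/Wnt), seeded in 384-well plates. After 24 h the cells got kinase inhibitor library compounds at a final 10 µM for 24 h, and parallel plates were read for firefly luciferase or CellTiterGlo on a Tecan F500.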
# HCT116 [7] = experiment: as above; details: 10 µM; treatment time 24 h; reporter: TCF4/Wnt
# Outline: as §2
# SW480 [8] = experiment: as above; details: 10 µM; treatment time 24 h; reporter: 7TFP
# Outline: as §2
compound,measurement,setting,value
CC1(C)CC23C(=O)CCC(O)C2(C)CCC13 (stereo not drawn),cell viability,DLD1 [1],1.05 ± 0.15
same,cell viability,HCT116 [2],1.065 ± 0.0071
same,cell viability,SW480 [3],1.01 ± 0.049
same,TCF/Wnt firefly luciferase reporter signal,DLD1 [4],0.942 ± 0.11
same,TCF/Wnt firefly luciferase reporter signal,SW480 [5],1.04 ± 0.074
OCCN1CCN(CCCN2c3ccccc3Sc3ccc(C(F)(F)F)cc32)CC1,cell viability,DLD1 [1],0.902 ± 0.082
same,cell viability,HCT116 [2],0.973 ± 0.019
same,cell viability,SW480 [3],1.05 ± 0.09
same,TCF/Wnt firefly luciferase reporter signal,DLD1 [4],0.927 ± 0.12
same,TCF/Wnt firefly luciferase reporter signal,SW480 [5],1.04 ± 0.1
CC(=O)OC1CCC2(C)C3=C(CC[C@H]2C1(C)C)[C@@]1(C)CC[C@@H]([C@@H](C)CCC=C(C)C)[C@]1(C)CC3 (stereo partly drawn),cell viability,DLD1 [1],1.04 ± 0.097
same,cell viability,HCT116 [2],1 ± 0.064
same,cell viability,SW480 [3],0.961 ± 0.0014
same,TCF/Wnt firefly luciferase reporter signal,DLD1 [4],1.06 ± 0.17
same,TCF/Wnt firefly luciferase reporter signal,SW480 [5],1.11 ± 0.014
O=C(O)C1(C(=O)O)CCC1.[NH2-].[NH2-].[Pt+2],cell viability,DLD1 [1],1.02 ± 0.059
same,cell viability,HCT116 [2],1.08 ± 0.15
same,cell viability,SW480 [3],0.97 ± 0.028
same,TCF/Wnt firefly luciferase reporter signal,DLD1 [4],1.15 ± 0.099
same,TCF/Wnt firefly luciferase reporter signal,SW480 [5],1 ± 0.039
CC(=O)O[C@H]1CC[C@]2(C)[C@H]3CC=C4[C@@H]5CC(C)(C)CC[C@]5(C(=O)O)CC[C@@]4(C)[C@]3(C)CC[C@H]2C1(C)C,cell viability,DLD1 [1],1.06 ± 0.05
same,cell viability,HCT116 [2],1.11 ± 0.11
same,cell viability,SW480 [3],1.02 ± 0.033
same,TCF/Wnt firefly luciferase reporter signal,DLD1 [4],1.03
same,TCF/Wnt firefly luciferase reporter signal,SW480 [5],1.03 ± 0.021
CN1CCN2c3ccccc3Cc3ccccc3C2C1 (stereo not drawn),cell viability,DLD1 [1],1.03 ± 0.053
same,cell viability,HCT116 [2],1.08 ± 0.071
same,cell viability,SW480 [3],1.07 ± 0.021
same,TCF/Wnt firefly luciferase reporter signal,DLD1 [4],1.04 ± 0.083
same,TCF/Wnt firefly luciferase reporter signal,SW480 [5],1.08 ± 0.071
CS(=O)(=O)c1ccc([C@@H](O)[C@@H](CO)NC(=O)C(Cl)Cl)cc1,cell viability,DLD1 [1],0.914 ± 0.055
same,cell viability,HCT116 [2],0.958 ± 0.06
same,cell viability,SW480 [3],0.925 ± 0.014
same,TCF/Wnt firefly luciferase reporter signal,DLD1 [4],0.982 ± 0.018
same,TCF/Wnt firefly luciferase reporter signal,SW480 [5],0.814 ± 0.058
O=C(/C=C/c1ccc(O)c(O)c1)O[C@@H]1C[C@](O)(C(=O)O)C[C@@H](O)[C@H]1O,cell viability,DLD1 [1],0.9805 ± 0.0064
same,cell viability,HCT116 [2],0.95 ± 0.071
same,cell viability,SW480 [3],0.9255 ± 0.0092
same,TCF/Wnt firefly luciferase reporter signal,DLD1 [4],0.931 ± 0.096
same,TCF/Wnt firefly luciferase reporter signal,SW480 [5],0.9705 ± 0.0064
Cc1ccccc1-n1c(Cn2nc(-c3cccc(O)c3)c3c(N)ncnc32)nc2cccc(C)c2c1=O,TCF/Wnt firefly luciferase reporter signal,DLD1 [6]; reporter: 7TFP,1.07 ± 0.042
same,TCF/Wnt firefly luciferase reporter signal,DLD1 [6]; reporter: TCF4/Wnt,0.89 ± 0.021
same,TCF/Wnt firefly luciferase reporter signal,HCT116 [7],0.841 ± 0.44
same,TCF/Wnt firefly luciferase reporter signal,SW480 [8],1.07 ± 0.12
O=C([O-])[C@H]1/C(=C/CO)O[C@@H]2CC(=O)N21.[Li+],cell viability,DLD1 [1],1.045 ± 0.0071
same,cell viability,HCT116 [2],1.04 ± 0.064
same,cell viability,SW480 [3],1.02 ± 0.049
same,TCF/Wnt firefly luciferase reporter signal,DLD1 [4],1.04 ± 0.092
same,TCF/Wnt firefly luciferase reporter signal,SW480 [5],1.125 ± 0.0071
O=C(O)CCCc1ccccc1,cell viability,DLD1 [1],1.03 and 0.95
same,cell viability,HCT116 [2],0.968 and 0.85
same,cell viability,SW480 [3],0.993 and 1
same,TCF/Wnt firefly luciferase reporter signal,DLD1 [4],1.15 and 1.08
same,TCF/Wnt firefly luciferase reporter signal,SW480 [5],1.01 and 1.04
CC1(C)O[C@@H]2C[C@H]3[C@@H]4CCC5=CC(=O)C=C[C@]5(C)[C@H]4[C@@H](O)C[C@]3(C)[C@]2(C(=O)CO)O1,cell viability,DLD1 [1],0.999 ± 0.03
same,cell viability,HCT116 [2],1.06 ± 0.05
same,cell viability,SW480 [3],0.977 ± 0.033
same,TCF/Wnt firefly luciferase reporter signal,DLD1 [4],0.979 ± 0.086
same,TCF/Wnt firefly luciferase reporter signal,SW480 [5],0.9755 ± 0.0078
C=C1C(N)CC2CC1C2(C)C (stereo not drawn) [3-AMINO-beta-PINENE],cell viability,DLD1 [1],0.974 ± 0.093
same,cell viability,HCT116 [2],0.9965 ± 0.005
same,cell viability,SW480 [3],0.918 ± 0.024
same,TCF/Wnt firefly luciferase reporter signal,DLD1 [4],0.893 ± 0.0071
same,TCF/Wnt firefly luciferase reporter signal,SW480 [5],0.888 ± 0.016
"C[C@@H]1CC(=O)c2c(ccc3c2C(=O)c2cccc(O)c2C3=O)C1 [Ochromycinone (Isoform B, compound ID 7489)]",cell viability,DLD1 [1],1.1 ± 0.035
same,cell viability,HCT116 [2],1
same,cell viability,SW480 [3],0.991 ± 0.028
same,TCF/Wnt firefly luciferase reporter signal,DLD1 [4],0.781 ± 0.1
same,TCF/Wnt firefly luciferase reporter signal,SW480 [5],0.867 ± 0.047
CC(=O)c1ccc2c(c1)N(CCCN(C)C)c1ccccc1S2,cell viability,DLD1 [1],0.976 ± 0.048
same,cell viability,HCT116 [2],0.931 ± 0.037
same,cell viability,SW480 [3],0.964 ± 0.016
same,TCF/Wnt firefly luciferase reporter signal,DLD1 [4],1.06 ± 0.2
same,TCF/Wnt firefly luciferase reporter signal,SW480 [5],0.913 ± 0.12
O=c1oc2ccccc2cc1O,cell viability,DLD1 [1],0.992 ± 0.04
same,cell viability,HCT116 [2],0.955 ± 0.013
same,cell viability,SW480 [3],1.03 ± 0.021
same,TCF/Wnt firefly luciferase reporter signal,DLD1 [4],0.765 ± 0.016
same,TCF/Wnt firefly luciferase reporter signal,SW480 [5],0.911 ± 0.14
O=C1OCC(Cc2ccccc2)C1c1ccccc1 (stereo not drawn) [3-Benzyl-2-phenyl-butyrolactone],cell viability,DLD1 [1],1.07 ± 0.085
same,cell viability,HCT116 [2],1.01 ± 0.014
same,cell viability,SW480 [3],0.978 ± 0.045
same,TCF/Wnt firefly luciferase reporter signal,DLD1 [4],0.917 ± 0.12
same,TCF/Wnt firefly luciferase reporter signal,SW480 [5],1.1 ± 0.078
CC1CCC2(OC1)OC1CC3C4CCC5C[C@@H](O)CCC5(C)C4=CCC3(C)C1[C@@H]2C (stereo partly drawn) [3beta-HYDROXYISOALLOSPIROST-9(11)-ENE],cell viability,DLD1 [1],1.02 ± 0.021
same,cell viability,HCT116 [2],0.997 ± 0.12
same,cell viability,SW480 [3],0.973 ± 0.052
same,TCF/Wnt firefly luciferase reporter signal,DLD1 [4],1.02 ± 0.11
same,TCF/Wnt firefly luciferase reporter signal,SW480 [5],1.01 ± 0.016
O=C1OC(=O)[C@H]2[C@@H]1[C@@H]1CC[C@H]2O1,cell viability,DLD1 [1],0.9975 ± 0.0035
same,cell viability,HCT116 [2],0.867 ± 0.079
same,cell viability,SW480 [3],0.949 ± 0.0085
same,TCF/Wnt firefly luciferase reporter signal,DLD1 [4],1.06 ± 0.13
same,TCF/Wnt firefly luciferase reporter signal,SW480 [5],0.892 ± 0.02
O=c1[nH]cnc2c1ncn2[C@@H]1O[C@H](CO)[C@@H](O)[C@H]1O [Inosin],cell viability,DLD1 [1],0.943 ± 0.12
same,cell viability,HCT116 [2],0.91 ± 0.15
same,cell viability,SW480 [3],0.971 ± 0.013
same,TCF/Wnt firefly luciferase reporter signal,DLD1 [4],0.67 ± 0.24
same,TCF/Wnt firefly luciferase reporter signal,SW480 [5],0.999 ± 0.13
CC1(C)C=Cc2c(cc3occ(-c4ccc5c(c4)OCO5)c(=O)c3c2O)O1,cell viability,DLD1 [1],0.951 ± 0.083
same,cell viability,HCT116 [2],0.926 ± 0.17
same,cell viability,SW480 [3],0.952 ± 0.042
same,TCF/Wnt firefly luciferase reporter signal,DLD1 [4],0.909 ± 0.012
same,TCF/Wnt firefly luciferase reporter signal,SW480 [5],1 ± 0.042
O=C(O)CCCN1C(=O)c2cccc3cccc(c23)C1=O,cell viability,DLD1 [1],0.994 ± 0.08
same,cell viability,HCT116 [2],1.04 ± 0.035
same,cell viability,SW480 [3],0.995 ± 0.05
same,TCF/Wnt firefly luciferase reporter signal,DLD1 [4],0.96 ± 0.011
same,TCF/Wnt firefly luciferase reporter signal,SW480 [5],0.957 ± 0.047
Cc1cc2c(s1)Nc1ccccc1N=C2N1CCN(C)CC1,cell viability,DLD1 [1],0.979 ± 0.0057
same,cell viability,HCT116 [2],1.14 ± 0.12
same,cell viability,SW480 [3],1.03 ± 0.063
same,TCF/Wnt firefly luciferase reporter signal,DLD1 [4],1.05 ± 0.071
CC(C)(C(=O)O)c1ccc(C(O)CCCN2CCC(C(O)(c3ccccc3)c3ccccc3)CC2)cc1 (stereo not drawn),cell viability,DLD1 [1],1.05 ± 0.078
same,cell viability,HCT116 [2],0.899 ± 0.049
same,cell viability,SW480 [3],1.055 ± 0.0071
same,TCF/Wnt firefly luciferase reporter signal,DLD1 [4],1.05 ± 0.028
same,TCF/Wnt firefly luciferase reporter signal,SW480 [5],1.13
C[C@]12CC[C@@H]3c4ccc(O)cc4CC[C@H]3[C@@H]1C[C@@H](O)[C@@H]2O,cell viability,DLD1 [1],1.03 ± 0.035
same,cell viability,HCT116 [2],1.05 ± 0.057
same,cell viability,SW480 [3],1 ± 0.035
same,TCF/Wnt firefly luciferase reporter signal,DLD1 [4],1.07 ± 0.085
same,TCF/Wnt firefly luciferase reporter signal,SW480 [5],1.16 ± 0.071
CCOC(=O)c1c(C)c(Cl)c(O)c(Cl)c1O,cell viability,DLD1 [1],0.991 ± 0.042
same,cell viability,HCT116 [2],0.987 ± 0.013
same,cell viability,SW480 [3],0.9025 ± 0.0078
same,TCF/Wnt firefly luciferase reporter signal,DLD1 [4],0.966 ± 0.013
same,TCF/Wnt firefly luciferase reporter signal,SW480 [5],0.994 ± 0.052
CON,cell viability,DLD1 [1],1.03 ± 0.093
same,cell viability,HCT116 [2],1.01 ± 0.046
same,cell viability,SW480 [3],0.984 ± 0.018
same,TCF/Wnt firefly luciferase reporter signal,DLD1 [4],0.982 ± 0.04
same,TCF/Wnt firefly luciferase reporter signal,SW480 [5],0.981 ± 0.027
NCC[C@H](O)C(=O)N[C@@H]1C[C@H](N)[C@@H](O[C@H]2O[C@H](CN)[C@@H](O)[C@H](O)[C@H]2O)[C@H](O)[C@H]1O[C@H]1O[C@H](CO)[C@@H](O)[C@H](N)[C@H]1O,cell viability,DLD1 [1],1.01 ± 0.014
same,cell viability,HCT116 [2],1 ± 0.037
same,cell viability,SW480 [3],0.995 ± 0.036
same,TCF/Wnt firefly luciferase reporter signal,DLD1 [4],0.821 ± 0.11
same,TCF/Wnt firefly luciferase reporter signal,SW480 [5],0.905 ± 0.12
